Measurements as given in PubChem BioAssay (NCATS).
Unmarked numbers belong to inactive results. Activity calls are given as the source filed them. Unless noted, the call rests on the fitted dose curve.

molecular target: DNA dC->dU-editing enzyme APOBEC-3G (Homo sapiens) (UniProt Q9HC16); experiment: qHTS for inhibitors of Vif-A3G interactions: Validation (AID 588379; active means well fitted inhibition curve with a large enough effect; inconclusive means small, poorly fitted or top-dose-only effect; further: 0% is about no effect); settings: Vif-A3G protein interaction assay; series mostly up to 46.1 µM; activity change, negative = inhibition: at the top concentration
Sequence (Q9HC16 whole entry, looked up): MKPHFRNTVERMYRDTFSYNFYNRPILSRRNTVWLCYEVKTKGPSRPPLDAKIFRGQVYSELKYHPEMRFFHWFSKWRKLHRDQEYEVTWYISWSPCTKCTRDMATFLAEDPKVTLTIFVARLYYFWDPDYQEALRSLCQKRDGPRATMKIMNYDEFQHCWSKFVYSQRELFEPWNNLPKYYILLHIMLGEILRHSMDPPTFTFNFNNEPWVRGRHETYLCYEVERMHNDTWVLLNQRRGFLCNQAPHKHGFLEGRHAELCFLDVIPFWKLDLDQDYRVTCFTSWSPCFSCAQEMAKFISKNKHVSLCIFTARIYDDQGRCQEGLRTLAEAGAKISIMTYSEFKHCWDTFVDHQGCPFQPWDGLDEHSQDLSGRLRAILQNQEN
Outline: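 HeLa cells stably expressing Vif and A3G-eYFP, 700 cells/well, incubated overnight at 37 deg C, then exposed to compound overnight at 37 deg C. Inhibition of Vif-mediated degradation read as increased yellow fluorescence (Ex 488/Em 500-530) by laser-scanning cytometry.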

Question: How did the “activity change, negative = inhibition” value turn out when `Oc1ccc2[nH]cc(CCCCN3CC=C(c4ccccc4)CC3)c2c1` was run?
Answer: -2.78%

Question: How did the “activity change, negative = inhibition” value turn out when `C[C@@H]1C[C@@H]([C@H](O)CC2CC(=O)NC(=O)C2)C(=O)[C@@H](C)C1` was run?
Answer: 0.116%

Question: How did the “activity change, negative = inhibition” value turn out when `CN1[C@@H]2CC[C@H]1CC(OC(=O)c1cc(Cl)cc(Cl)c1)C2` (stereo not given in full) was run?
Answer: -1.2%

molecular target: Estrogen receptor (Homo sapiens) (UniProt P03372); experiment: qHTS assay for small molecule antagonists of estrogen receptor alpha signaling (AID 588513; active means well fitted curve in the direction sought with a large enough effect in the signal ratio, with a control signal flat, not every such curve was filed as active; inconclusive means small, poorly fitted or top-dose-only effect, or effect the other way, or a change in a side signal; inactive means no such curve, though single readings can be large or run the other way; the % refers to the signal ratio; further: potency means the concentration at half of the fitted maximal effect; on activity, negative = inhibition: on the % scale 0 is the no-effect control and ±100 the full control effect); settings: ER-alpha-UAS-bla HEK293, beta-lactamase ratio, antagonist mode; series mostly up to 76.9 µM; activity, negative = inhibition: at the top concentration
Sequence (P03372 whole entry, looked up): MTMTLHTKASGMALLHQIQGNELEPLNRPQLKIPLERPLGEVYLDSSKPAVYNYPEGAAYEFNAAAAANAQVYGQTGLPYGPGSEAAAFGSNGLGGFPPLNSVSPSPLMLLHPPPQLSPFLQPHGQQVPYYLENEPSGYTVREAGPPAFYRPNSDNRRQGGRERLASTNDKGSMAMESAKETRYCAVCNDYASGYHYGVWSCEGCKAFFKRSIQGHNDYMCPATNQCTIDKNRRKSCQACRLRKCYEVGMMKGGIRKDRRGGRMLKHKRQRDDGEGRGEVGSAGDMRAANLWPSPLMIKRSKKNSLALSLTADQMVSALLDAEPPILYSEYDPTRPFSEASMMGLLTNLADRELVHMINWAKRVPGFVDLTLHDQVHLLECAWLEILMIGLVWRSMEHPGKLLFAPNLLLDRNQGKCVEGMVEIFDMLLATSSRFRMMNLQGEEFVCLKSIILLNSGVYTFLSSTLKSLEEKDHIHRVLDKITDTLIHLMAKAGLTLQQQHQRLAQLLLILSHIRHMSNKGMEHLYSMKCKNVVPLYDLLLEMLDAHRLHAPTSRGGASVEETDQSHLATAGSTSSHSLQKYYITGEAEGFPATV
Outline: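 ER-alpha-UAS-bla GripTite HEK 293 cells in medium with 2% charcoal/dextran-treated FBS were preincubated 4 h at 37 C, dosed with compound (1:2 titration), stimulated with 0.5nM 17-beta-estradiol for 18 h, then read by CCF4 beta-lactamase fluorescence.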

Question: `Oc1ccc(Cl)cc1Cc1cc(Cl)ccc1O` was tested. Which Potency did it give?
Answer: 44.7 µM [inconclusive] (active)

Question: How did the “activity, negative = inhibition” value turn out when `NC(N)=NC(=O)c1nc(Cl)c(N)nc1N` was run?
Answer: 32.5%

Question: Which “activity, negative = inhibition” value does the source give for `O=C(NC(=O)c1c(F)cccc1F)Nc1cc(Cl)c(OC(F)(F)C(F)C(F)(F)F)cc1Cl` (stereo not given) here?
Answer: -7.78%

molecular target: Estrogen receptor (Homo sapiens) (UniProt P03372); experiment: qHTS assay for small molecule agonists of estrogen receptor alpha signaling (AID 588514); settings: ER-alpha-UAS-bla HEK293, beta-lactamase ratio, 18 h; series mostly up to 76.8 µM; activation: at the top concentration; further: nearly all actives have a fitted effect of over 70% in size; further: potency means the concentration at half of the fitted maximal effect;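 on activation: 0% = vehicle only and 100% = reference agonist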
Outline: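 Reporter-gene assay. […] controls beta-lactamase in HEK 293 GripTite cells; after 18 hrs with compound, CCF4 substrate is added for 2 hrs and fluorescence is read.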

Question: With `CCC(=O)O[C@H]1CC[C@H]2[C@@H]3CCC4=CC(=O)CC[C@]4(C)[C@H]3CC[C@]12C` as the molecule, how does the Potency read?
Answer: 2.82 µM (active)

Question: With `COP(=S)(OC)Oc1ccc(Sc2ccc(OP(=S)(OC)OC)cc2)cc1` as the molecule, how does the “activation” value read?
Answer: 19.6%

Question: How did the “activation” value turn out when `O=C(CCl)c1ccc(Cl)cc1Cl` was run?
Answer: -1.88%

Question: Which “activation” value does the source give for `O=C(NC(=O)c1c(F)cccc1F)Nc1cc(Cl)c(OC(F)(F)C(F)C(F)(F)F)cc1Cl` (stereo not given) here?
Answer: 2.03%
